The source made the active and inactive calls.
Legend:
[1] = small molecules captured by biotinylated probe aFSTL3 – biochemical, small-molecule microarray, fluorescence 635/667, stem cell growth factor project, primary screen (AID 1064); conditions: higher = more signal;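 further: measures binding of the biotinylated anti-FSTL3 antibody to printed compounds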
[2] = binders from COS7 lysate, DM2A8 probe, primary screen, torsin A project, cell lysate, small-molecule microarray, fluorescence 635/667 (AID 1065); conditions: higher = more signal, COS7 lysate expressing mutant human TOR1A
[3] = small molecules captured by biotinylated probe aFGF2 – biochemical, small-molecule microarray, fluorescence 635/667, stem cell growth factor project, primary screen (AID 1067); conditions: higher = more signal;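 further: measures binding of biotinylated aFGF2 protein to printed compounds on slides; z-score merges feature fluorescence and signal-to-noise across triplicate slides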
[4] = small molecules captured by biotinylated probe aFGF10 – biochemical, small-molecule microarray, fluorescence 635/667, stem cell growth factor project, primary screen (AID 1071); conditions: higher = more signal;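 further: score merges 667 nm spot intensity and signal to noise from triplicate slides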
[5] = molecular target: Neurogenic locus notch homolog protein 2 (Homo sapiens) (UniProt Q04721); assay: small molecules binding Notch2 protein – biochemical, small-molecule microarray, 635 nm fluorescence, stem cell growth factors, primary screen (AID 1073); conditions: higher = more signal
[6] = molecular target: Pro-neuregulin-1, membrane-bound isoform (Homo sapiens) (UniProt Q02297); assay: small molecules binding neuregulin-1 protein – biochemical, small-molecule microarray, fluorescence 635/667, psychiatric disease protein project, primary screen (AID 1075); conditions: NRG1 binding, 635 nm fluorescence, higher = more signal;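 further: score combines 667 nm spot fluorescence with signal to noise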
[7] = tested on: Neuregulin-1 EGF-like domain; assay: small molecules binding NRG1 EGF domain – biochemical, small-molecule microarray, 635 nm fluorescence, primary screen (AID 1081); conditions: higher = more signal;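 further: binding of the protein to compounds printed on small-molecule microarray slides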
[8] = FRG1 expression reporter modulators in myotubes – cell-based, C2C12 myotubes, firefly/Renilla luciferase, luminescence, FRG1 inhibition for FSHD, primary screen (AID 1084); conditions: FRG1 promoter luciferase, higher = more signal, called active from +8 up or from −8 down
[9] = small molecules captured by biotinylated probe aFST – biochemical, small-molecule microarray, fluorescence 635/667, stem cell growth factor project, primary screen (AID 1086); conditions: higher = more signal;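 further: score merges 667 nm fluorescence with signal-to-noise of each printed compound spot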
[10] = binders of probe aHhip on microarray, primary screen, stem cell growth factor project, biochemical, small-molecule microarray, fluorescence 635/667 (AID 1087); conditions: higher = more signal;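 further: score merges spot fluorescence at 667nm with spot signal to noise ratio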
[11] = tested on: PRMT1 (protein arginine N-methyltransferase 1); assay: small molecules binding arginine methyltransferase PRMT1 – biochemical, small-molecule microarray, 635 nm fluorescence, primary screen (AID 1088); conditions: higher = more signal;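 further: binding of Prmt1 protein to compounds spotted on small-molecule microarray slides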
[12] = growth effects on S. cerevisiae YJM789 – YJM789 clinical isolate, OD600, 24 h, basal, primary screen (AID 1089); conditions: higher = more signal, called active from +8 up or from −8 down;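 further: growth of clinical yeast isolate S. cerevisiae YJM 789 seeded 1000 cells per well; test concentration not given here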
[13] = S. pombe growth modifiers, basal conditions – strain 972, OD600, 24 h, no modulator, primary screen (AID 1090);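 further: basal condition with compound alone and no growth modifier present; test concentration not given here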; conditions: S. pombe 972 growth, higher = more signal, called active from +8 up or from −8 down
[14] = budding yeast growth modifiers under rapamycin – strain BY4716, OD600, 96 h, primary screen (AID 1091); further: test concentration not given here; conditions: S. cerevisiae BY4716 + rapamycin, higher = more signal, called active from +8 up or from −8 down
[15] = molecular target: Torsin-1A-interacting protein 2 (Homo sapiens) (UniProt Q8NFQ8); assay: small molecules binding lysate-expressed LULL1 – cell lysate, human LULL1 lysate, 635/667 nm fluorescence, primary screen (AID 1092); conditions: small-molecule microarray, hLULL1 lysate binding, 635 nm fluorescence; higher = more signal;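 further: probe is lysate of COS7 cells overexpressing human LULL1; score merges per-feature 667 nm fluorescence with signal-to-noise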
[16] = optical density change of DRC41 E. coli – strain DRC41, OD650, 24 h, E. coli filamentation project, primary screen (AID 1093);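 further: MC1000 strain lacking acrAB efflux and sulA so SOS filamentation is blocked; test concentration not given here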; conditions: E. coli DRC41 growth, higher = more signal, called active from +8 up or from −8 down
[17] = probe aLefty2 binding to arrayed compounds – biochemical, biotinylated probe, 635/667 nm fluorescence, primary screen (AID 1094); conditions: small-molecule microarray, higher = more signal;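 further: score merges spot fluorescence near 667 nm with spot signal-to-noise ratio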
[18] = tested on: Noggin (protein binding on small-molecule microarray); assay: small molecules binding Noggin protein – biochemical, 635/667 nm fluorescence, primary screen (AID 1095); conditions: 635 nm fluorescence, higher = more signal;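 further: score merges 667 nm feature fluorescence with signal to noise over triplicate slides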
[19] = molecular target: Neurogenic locus notch homolog protein 3 (Homo sapiens) (UniProt Q9UM47); assay: small molecules binding NOTCH3 protein – biochemical, 635/667 nm fluorescence, primary screen (AID 1096); conditions: small-molecule microarray, 635 nm fluorescence, higher = more signal
[20] = probe aEGFR binding to arrayed compounds – biochemical, biotinylated probe, 635/667 nm fluorescence, primary screen (AID 1097); conditions: small-molecule microarray, higher = more signal;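 further: probe is a biotinylated anti-EGFR antibody binding compounds printed on slides; score combines fluorescence near 667 nm and signal to noise of each spot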

Sequence of Neurogenic locus notch homolog protein 2 (Homo sapiens) (Q04721 whole entry, looked up, canonical isoform): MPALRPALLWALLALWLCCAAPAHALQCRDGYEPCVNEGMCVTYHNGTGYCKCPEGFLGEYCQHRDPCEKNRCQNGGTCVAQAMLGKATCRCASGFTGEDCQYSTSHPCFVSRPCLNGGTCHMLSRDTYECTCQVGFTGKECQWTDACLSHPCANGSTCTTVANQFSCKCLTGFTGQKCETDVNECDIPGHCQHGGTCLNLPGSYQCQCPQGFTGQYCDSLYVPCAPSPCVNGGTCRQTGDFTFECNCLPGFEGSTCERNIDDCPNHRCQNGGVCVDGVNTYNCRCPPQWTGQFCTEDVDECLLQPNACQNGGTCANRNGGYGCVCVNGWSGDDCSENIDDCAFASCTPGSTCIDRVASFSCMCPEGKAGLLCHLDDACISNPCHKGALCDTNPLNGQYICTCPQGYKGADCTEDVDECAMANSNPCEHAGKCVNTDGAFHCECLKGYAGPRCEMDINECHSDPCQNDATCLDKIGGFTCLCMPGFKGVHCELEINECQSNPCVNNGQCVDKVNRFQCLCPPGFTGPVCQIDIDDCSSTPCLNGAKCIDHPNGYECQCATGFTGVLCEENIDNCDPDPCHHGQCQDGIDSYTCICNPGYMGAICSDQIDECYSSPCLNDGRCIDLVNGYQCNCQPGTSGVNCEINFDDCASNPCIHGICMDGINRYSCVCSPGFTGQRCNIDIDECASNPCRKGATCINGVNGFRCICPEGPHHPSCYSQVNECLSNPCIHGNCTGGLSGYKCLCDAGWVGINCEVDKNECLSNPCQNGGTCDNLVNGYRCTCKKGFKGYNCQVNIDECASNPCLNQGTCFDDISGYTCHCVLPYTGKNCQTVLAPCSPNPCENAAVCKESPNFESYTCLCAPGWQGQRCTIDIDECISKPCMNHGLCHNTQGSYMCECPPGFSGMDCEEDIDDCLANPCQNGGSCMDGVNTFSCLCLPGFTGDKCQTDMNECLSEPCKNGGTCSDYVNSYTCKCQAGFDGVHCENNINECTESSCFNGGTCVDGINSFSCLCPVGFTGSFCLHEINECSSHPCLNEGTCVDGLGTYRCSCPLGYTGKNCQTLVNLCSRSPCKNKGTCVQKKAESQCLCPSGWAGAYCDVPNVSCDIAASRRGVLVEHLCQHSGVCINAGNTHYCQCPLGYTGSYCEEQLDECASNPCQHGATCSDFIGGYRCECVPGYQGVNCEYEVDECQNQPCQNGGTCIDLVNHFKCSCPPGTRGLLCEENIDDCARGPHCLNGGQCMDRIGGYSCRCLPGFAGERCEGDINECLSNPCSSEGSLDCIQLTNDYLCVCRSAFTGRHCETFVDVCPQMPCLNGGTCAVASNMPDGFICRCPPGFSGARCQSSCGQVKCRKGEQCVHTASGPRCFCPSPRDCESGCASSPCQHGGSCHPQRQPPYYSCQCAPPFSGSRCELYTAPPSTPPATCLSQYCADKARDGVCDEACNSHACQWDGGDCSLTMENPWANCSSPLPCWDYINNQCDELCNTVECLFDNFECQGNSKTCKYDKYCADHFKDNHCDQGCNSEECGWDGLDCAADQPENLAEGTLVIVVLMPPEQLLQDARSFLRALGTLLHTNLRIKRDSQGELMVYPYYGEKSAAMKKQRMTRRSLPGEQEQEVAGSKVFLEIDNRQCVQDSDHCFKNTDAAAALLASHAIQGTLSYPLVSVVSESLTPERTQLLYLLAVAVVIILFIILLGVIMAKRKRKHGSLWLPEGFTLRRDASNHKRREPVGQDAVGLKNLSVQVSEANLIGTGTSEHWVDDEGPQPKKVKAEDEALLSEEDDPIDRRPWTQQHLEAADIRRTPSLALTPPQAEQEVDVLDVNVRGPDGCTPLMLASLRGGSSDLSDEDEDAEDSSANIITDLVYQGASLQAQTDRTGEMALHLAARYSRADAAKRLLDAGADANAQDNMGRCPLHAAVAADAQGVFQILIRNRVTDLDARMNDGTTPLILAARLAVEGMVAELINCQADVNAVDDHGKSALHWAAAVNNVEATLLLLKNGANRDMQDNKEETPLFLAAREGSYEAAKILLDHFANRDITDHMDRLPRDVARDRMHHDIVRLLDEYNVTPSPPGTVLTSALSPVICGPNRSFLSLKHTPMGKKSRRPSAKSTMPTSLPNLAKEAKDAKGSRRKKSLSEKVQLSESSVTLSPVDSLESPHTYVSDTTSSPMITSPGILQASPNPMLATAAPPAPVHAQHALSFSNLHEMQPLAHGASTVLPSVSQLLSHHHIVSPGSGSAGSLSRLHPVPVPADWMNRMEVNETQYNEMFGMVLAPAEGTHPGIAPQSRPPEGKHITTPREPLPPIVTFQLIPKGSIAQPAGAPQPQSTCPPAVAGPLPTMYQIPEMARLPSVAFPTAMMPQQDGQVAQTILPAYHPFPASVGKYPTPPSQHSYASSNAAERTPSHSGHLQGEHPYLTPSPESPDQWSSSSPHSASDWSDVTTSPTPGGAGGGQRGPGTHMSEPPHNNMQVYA
Sequence of Neurogenic locus notch homolog protein 3 (Homo sapiens) (Q9UM47 whole entry, looked up): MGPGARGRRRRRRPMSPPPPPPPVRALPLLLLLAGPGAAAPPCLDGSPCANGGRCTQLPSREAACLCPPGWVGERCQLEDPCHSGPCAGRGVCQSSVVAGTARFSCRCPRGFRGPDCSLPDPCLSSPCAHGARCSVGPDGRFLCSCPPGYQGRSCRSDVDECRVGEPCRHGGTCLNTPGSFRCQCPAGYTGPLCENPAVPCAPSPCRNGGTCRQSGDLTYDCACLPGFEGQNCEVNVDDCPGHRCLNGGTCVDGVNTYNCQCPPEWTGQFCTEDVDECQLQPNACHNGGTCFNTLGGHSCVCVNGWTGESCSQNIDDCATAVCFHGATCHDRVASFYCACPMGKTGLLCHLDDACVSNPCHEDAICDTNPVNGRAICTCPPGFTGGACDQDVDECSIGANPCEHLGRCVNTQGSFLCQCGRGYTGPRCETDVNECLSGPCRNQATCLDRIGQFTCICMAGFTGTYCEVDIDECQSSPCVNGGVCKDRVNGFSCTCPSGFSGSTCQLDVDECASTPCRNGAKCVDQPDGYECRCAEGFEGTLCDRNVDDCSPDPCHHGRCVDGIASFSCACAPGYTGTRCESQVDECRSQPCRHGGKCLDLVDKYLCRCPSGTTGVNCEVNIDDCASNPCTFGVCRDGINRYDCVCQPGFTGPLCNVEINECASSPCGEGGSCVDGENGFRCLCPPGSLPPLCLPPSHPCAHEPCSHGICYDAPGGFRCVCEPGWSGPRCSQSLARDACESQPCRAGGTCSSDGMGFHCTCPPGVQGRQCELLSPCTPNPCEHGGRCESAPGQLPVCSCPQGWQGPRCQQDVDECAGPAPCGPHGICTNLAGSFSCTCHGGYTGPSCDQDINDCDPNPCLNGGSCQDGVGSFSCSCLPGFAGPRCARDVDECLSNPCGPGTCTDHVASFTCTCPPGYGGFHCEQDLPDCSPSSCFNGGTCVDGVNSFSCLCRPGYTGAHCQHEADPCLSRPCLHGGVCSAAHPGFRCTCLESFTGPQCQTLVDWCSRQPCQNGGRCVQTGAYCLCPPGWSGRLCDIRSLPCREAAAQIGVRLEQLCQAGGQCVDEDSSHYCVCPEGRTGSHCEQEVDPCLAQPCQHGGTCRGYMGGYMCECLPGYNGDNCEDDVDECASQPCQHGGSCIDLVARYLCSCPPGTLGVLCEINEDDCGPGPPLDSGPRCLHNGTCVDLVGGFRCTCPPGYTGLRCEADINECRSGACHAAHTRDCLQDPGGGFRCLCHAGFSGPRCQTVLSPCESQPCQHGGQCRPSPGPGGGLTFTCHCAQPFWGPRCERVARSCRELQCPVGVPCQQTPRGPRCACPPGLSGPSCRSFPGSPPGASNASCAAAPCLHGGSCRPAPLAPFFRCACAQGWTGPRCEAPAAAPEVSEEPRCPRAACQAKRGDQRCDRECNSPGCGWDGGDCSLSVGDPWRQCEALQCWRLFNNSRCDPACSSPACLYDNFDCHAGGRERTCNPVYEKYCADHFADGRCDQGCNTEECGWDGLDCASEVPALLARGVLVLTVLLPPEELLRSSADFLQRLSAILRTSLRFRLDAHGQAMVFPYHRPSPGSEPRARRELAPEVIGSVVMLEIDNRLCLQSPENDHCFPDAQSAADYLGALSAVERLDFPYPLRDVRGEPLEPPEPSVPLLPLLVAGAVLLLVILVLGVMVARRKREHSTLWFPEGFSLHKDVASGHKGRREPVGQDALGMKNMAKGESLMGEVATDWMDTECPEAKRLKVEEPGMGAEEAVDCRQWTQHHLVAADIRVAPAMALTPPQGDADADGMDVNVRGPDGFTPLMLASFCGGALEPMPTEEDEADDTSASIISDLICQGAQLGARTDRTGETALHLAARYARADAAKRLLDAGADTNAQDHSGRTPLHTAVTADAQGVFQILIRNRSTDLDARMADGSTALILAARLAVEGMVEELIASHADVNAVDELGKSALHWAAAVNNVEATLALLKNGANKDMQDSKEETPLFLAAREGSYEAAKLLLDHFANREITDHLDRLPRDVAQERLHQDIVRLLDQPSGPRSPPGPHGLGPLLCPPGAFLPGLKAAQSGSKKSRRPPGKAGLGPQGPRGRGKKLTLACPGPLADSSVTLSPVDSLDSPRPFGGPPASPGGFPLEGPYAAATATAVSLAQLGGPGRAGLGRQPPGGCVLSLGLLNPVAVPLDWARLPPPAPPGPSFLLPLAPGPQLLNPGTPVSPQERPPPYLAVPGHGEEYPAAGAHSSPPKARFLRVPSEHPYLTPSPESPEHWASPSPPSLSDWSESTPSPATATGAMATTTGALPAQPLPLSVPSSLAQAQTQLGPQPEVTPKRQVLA

SMILES	composite z-score [1]	composite z-score [2]	composite z-score [3]	composite z-score [4]	composite z-score [5]	composite z-score [6]	composite z-score [7]	z-score [8]	composite z-score [9]	composite z-score [10]	composite z-score [11]	z-score [12]	z-score [13]	z-score [14]	composite z-score [15]	z-score [16]	composite z-score [17]	composite z-score [18]	composite z-score [19]	composite z-score [20]
O=C(N1CCCCC1)[C@@]1(CCS(=O)(=O)c2ccccc2)N=C(c2ccc(OCCCO)cc2)O[C@H]1c1ccccc1	0.151	0.529	0.236	0.685	1.4	0.0933	1.23	-0.144 (inactive)	1.51	-0.0645	1.24	-0.418 (inactive)	-0.938 (inactive)	30.4 (active)	3.63	0.943 (inactive)	0.0971	0.688	1.12	-0.0828
C[N+](C)(C)CCCCNC(=O)[C@H]1C[C@H]2C(=O)NCC(=O)N2[C@H]1c1cccc(OCCO)c1	-0.514	2.35	-0.0375	1.15	0.0841	0.309	1.43	1.73 (inactive)	0.533	0.245	1.54	-0.138 (inactive)	0.0073 (inactive)	-1.66 (inactive)	0.57	-0.271 (inactive)	-0.0463	1.91	1.05	0.0717
CCN1C(C)=C(C(=O)OC)[C@@H](c2ccccc2)N2C(=O)[C@@]3(C(=O)OC)O[C@@]12[C@@H]1C(=O)N(c2ccccc2)C(=O)[C@@H]13	-0.418	0.833	-0.0924	0.877	1.14	0.75	0.892	-0.909 (inactive)	0.585	0.122	1.22	-0.806 (inactive)	-1.23 (inactive)	-0.325 (inactive)	1.2	-0.0256 (inactive)	-0.19	1.21	0.983	-0.087
O=C1O[C@@H](c2ccccc2)[C@@H](c2ccccc2)N2[C@@H](c3ccc(O)cc3)[C@]3(C(=O)Nc4ccccc43)[C@@H](C(=O)N3CCN(c4ncccn4)CC3)[C@H]12	0.0022	0.637	0.142	0.0271	-0.486	0.474	1.25	-3.02 (inactive)	0.0944	0.0274	1.29	0.2 (inactive)	-1.95 (inactive)	1.98 (inactive)	2.71	3.16 (inactive)	-0.12	-0.534	0.079	-0.179
CN1C(=O)C2C=CC(C(O)C3CC=CCC3)N(Nc3ccccc3)C2C1=O (stereo not given)	0.0125	1.54	0.0631	0.752	1.62	1.85	1.29	0.294 (inactive)	0.733	0.382	1.47	0.373 (inactive)	0.772 (inactive)	0.726 (inactive)	3.32	-0.623 (inactive)	0.344	0.584	1.06	0.112
O=C1O[C@H](c2ccccc2)[C@H](c2ccccc2)N2[C@H]1[C@@H](C(=O)NC[C@H](O)c1ccccc1)[C@]1(C(=O)Nc3ccc(C#CC4(O)CCCCCC4)cc31)[C@H]2c1ccc(OCCO)cc1	0.247	0.634	0.0589	0.577	1.19	1.02	1.24	1.04 (inactive)	0.388	0.0024	1.32	1.93 (inactive)	-0.538 (inactive)	4.16 (inactive)	2.72	3.35 (inactive)	0.159	0.423	0.868	0.0301
Cc1cc(C)c(C(O)C2C=CC3C(=O)N(C)C(=O)C3N2N2CCCCC2)c(C)c1 (stereo not given)	0.0308	0.563	0.205	1.02	1.69	0.918	1.3	0.251 (inactive)	1.27	-0.206	1.54	-0.133 (inactive)	1.08 (inactive)	-0.376 (inactive)	2.99	-0.587 (inactive)	0.433	0.521	1.06	0.301
CC[C@@H]1C=C(C(=O)O)[C@H](c2ccccc2)N1S(=O)(=O)c1ccc([N+](=O)[O-])cc1	0.0455	-0.0271	-0.0669	0.223	0.989	1.86	1.08	-2.22 (inactive)	0.13	-0.0831	0.372	0.308 (inactive)	-0.434 (inactive)	0.632 (inactive)	3.38	-1.86 (inactive)	0.0634	-0.297	0.481	0.0276
C=CCN1C(=O)[C@@]2(O[C@@H](CCn3cc([C@H](O)c4ccccc4)nn3)[C@H]([Si](C)(C)c3ccc(OC)cc3)[C@H]2C)c2cc(N3CCOC3=O)ccc21	0.228	0.39	-0.104	0.105	-0.261	-0.344	1.1	-2 (inactive)	-0.0319	-0.0645	1.15	-1.26 (inactive)	-1.88 (inactive)	-0.723 (inactive)	1.8	2.19 (inactive)	-0.0463	-0.0328	0.131	-0.121
C=CCOC(=O)[C@@H]1[C@H]2C(=O)O[C@H](c3ccccc3)[C@H](c3ccccc3)N2[C@H](c2ccc(OCCOC(=O)[C@H]3C[C@H]4C(=O)N[C@@H](CCCCNC(C)=O)C(=O)N4[C@H]3c3ccc(O)cc3)cc2)[C@@]12C(=O)Nc1ccc(I)cc12	-0.583	0.242	0.0435	0.536	0.5	1.24	1.17	0.46 (inactive)	-0.0007	0.158	1.55	1.38 (inactive)	0.802 (inactive)	4.48 (inactive)	1.39	-0.428 (inactive)	-0.0974	1.66	1.07	0.0333

Reference: PubChem BioAssay
